In the library only some 6.3% were active in any assay of this set; here they are far more common.
Autofluor 339: intrinsic fluorescence of library compounds, ex339/em460 – biochemical, MLSMR library, data from DPM-DC assay, artefact control, profiling panel; compound autofluorescence, ex339/em460 nm, NADH buffer; active compounds read high; 1 = no-compound wells, NADH background; fluorescence fold increase at 10 µM; 65,000 compounds, 5.5% hits; AID 709;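 active = at 10 µM, mean starting fluorescence two-fold or more over control wells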;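 also: signal is the first read of a kinetic run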
Spn DPM-DC inh: blocks S. pneumoniae diphosphomevalonate decarboxylase; purified DPM-DC, PK/LDH coupled NADH fluorescence; calls only at 10 µM; 65,000 compounds, 0.49% hits; AID 556;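 active = the 320 compounds with the highest percent inhibition in the single-dose primary screen, excluding strongly autofluorescent ones, cut at about 32% in these data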;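 also: kinetic rate of NADH fluorescence loss reporting ADP formed by the decarboxylase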
A340 absorber: compounds absorbing at 340 nm; compound absorbance at 340 nm, fold over control; fold change at 10 µM; 65,000 tested, under 10 active;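 active = at 10 µM dose, initial 340 nm absorbance at least 2 fold that of control wells; inactive = change under 2 fold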;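 also: initial absorbance extrapolated from kinetic A340 decline of NADH oxidation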
NADH enzymes: inhibition of NAD/NADH coupling enzymes, library profiling; coupled PK/LDH NADH assays, four targets; IC50, µM (series often up to 10 µM), without a hit: at the top dose inhibition; 65,000 compounds, 0.02% hits; AID 774;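 active = single-dose screening hits from any of four coupled enzyme assays that gave an IC50 when retested across doses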;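 also: the DPM-DC format reads NADH fluorescence rather than 340 nm absorbance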
PMK inhibit: blocks S. pneumoniae phosphomevalonate kinase; purified PMK, PK/LDH-coupled NADH absorbance 340 nm; inhibition, % at 10 µM; 65,000 compounds, 0.49% hits;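 active = top-ranked compounds by inhibition in the single 10 µM screen, taking a fixed number of the strongest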;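 also: 0% = full reaction with DMSO carrier and 100% = background rate without enzyme reaction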
MK inhibit: inhibitors of Streptococcus pneumoniae mevalonate kinase | purified MK, PK/LDH-coupled NADH absorbance 340 nm | 65,000 compounds, 0.48% hits | AID 555 | inhibition, % at 10 µM;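 active = ranked among the strongest by inhibition in the single 10 µM screen, a fixed top-ranked set picked for dose follow-up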
* hit, by the source's call.

`CCc1nc(SCC(=O)NCCc2ccc(OC)c(OC)c2)c2c(=O)n(C)c(=O)n(C)c2n1` gave Autofluor 339 1.1, Spn DPM-DC inh inactive, A340 absorber 1, NADH enzymes 1%, PMK inhibit 0 and MK inhibit 4.
COc1ccc2[nH]c(=O)c(CN(CCN(C)C)C(=O)NCc3ccccc3)cc2c1 was read as Autofluor 339 3.8*, Spn DPM-DC inh inactive, A340 absorber 1, NADH enzymes 14%, PMK inhibit 14 and MK inhibit 8.
Screening CC(C)N(C(=O)CSc1nnnn1C1CCCC1)C(C)C returned Autofluor 339 1.1, Spn DPM-DC inh inactive, A340 absorber 1, NADH enzymes 0%, PMK inhibit 0 and MK inhibit 1.
For CCOC(=O)C1CCN(S(=O)(=O)c2ccc(-c3nc4ccccc4s3)s2)CC1 the results were Autofluor 339 2.2*, Spn DPM-DC inh inactive, A340 absorber 1.1, NADH enzymes 8%, PMK inhibit 13 and MK inhibit 6.
CCC(C)(C)NC(=O)C(c1cccc(OC)c1)N(C(=O)c1ccn[nH]1)c1cccc(OC)c1 (stereo not given) was read as Autofluor 339 1, Spn DPM-DC inh inactive, A340 absorber 0.97, NADH enzymes 10%, PMK inhibit 21 and MK inhibit 9.
For COC(=O)CSc1nc2sc3c(c2c(=O)n1C1CCCCC1)CCN(C)C3 the results were Autofluor 339 2.5*, A340 absorber 1.1, NADH enzymes 13%, PMK inhibit 3 and MK inhibit 1.
Screening CCCc1nc(N2CCCC2)c(C#N)c2c1CCCC2 returned Autofluor 339 2.1*, Spn DPM-DC inh inactive, A340 absorber 1, NADH enzymes 7%, PMK inhibit 0 and MK inhibit 20.
`COc1ccccc1OCc1nnc(SCC(=O)N2CCCCC2)n1-c1ccccc1` gave Autofluor 339 0.97, Spn DPM-DC inh inactive, A340 absorber 1, NADH enzymes 7%, PMK inhibit 7 and MK inhibit 0.
Screening CC1(C)Cc2c(C#N)c(NCCCO)nc(-c3ccccc3)c2CO1 returned Autofluor 339 2.1*, A340 absorber 1.1, NADH enzymes 7%, PMK inhibit 6 and MK inhibit 7.
`COC(=O)C1=C(C)OC(N)=C(C#N)C1c1cc(OC)c(OCC(N)=O)cc1Cl` (stereo not given) gave Autofluor 339 1.3, Spn DPM-DC inh active, A340 absorber 1, NADH enzymes 41%, PMK inhibit 37* and MK inhibit 48*.
For CCc1nc(Nc2ccncc2)c2oc3ccccc3c2n1 the results were Autofluor 339 2*, Spn DPM-DC inh inactive, A340 absorber 1.2, NADH enzymes 15%, PMK inhibit 8 and MK inhibit 17.
CCN(CC)c1ccc(NC(=O)COc2ccc(C)cc2)cc1 was read as Autofluor 339 1.1, Spn DPM-DC inh inactive, A340 absorber 1, NADH enzymes 1%, PMK inhibit 4 and MK inhibit 0.
CCN(CC)S(=O)(=O)c1cccc(C(=O)Nc2nc3cc4c(cc3s2)OCCO4)c1 was read as Autofluor 339 2.1*, A340 absorber 1.1, NADH enzymes 2%, PMK inhibit 3 and MK inhibit 0.
CCn1c(Cc2ccccc2)nnc1SCC(=O)Nc1ccc(S(N)(=O)=O)cc1 was read as Autofluor 339 1.1, Spn DPM-DC inh inactive, A340 absorber 1, NADH enzymes 2%, PMK inhibit 0 and MK inhibit 3.
CCOC(=O)N1CCN(C(=O)c2cccn3c(=O)c4sccc4nc23)CC1 was read as Autofluor 339 2.5*, A340 absorber 1.1, NADH enzymes 2%, PMK inhibit 1 and MK inhibit 15.
CCn1nc(NC(=O)c2ccco2)c2cc3ccccc3nc21 was read as Autofluor 339 1.4, Spn DPM-DC inh inactive, A340 absorber 1, NADH enzymes 1%, PMK inhibit 2 and MK inhibit 0.
For C=CC[N+](C)(C)CCCNC(=O)/C=N/O the results were Autofluor 339 1.1, Spn DPM-DC inh inactive, A340 absorber 1, NADH enzymes 6%, PMK inhibit 4 and MK inhibit 15.
CCOC(=O)C(C(C)=O)c1c(Br)c(O)c(O)c2c(C(=O)c3ccc(C)cc3)coc12 (stereo not given) was read as Autofluor 339 1.1, Spn DPM-DC inh inactive, A340 absorber 1.1, NADH enzymes 0%, PMK inhibit 1 and MK inhibit 0.
Screening O=C1NC(c2ccco2)Nc2ccccc21 (stereo not given) returned Autofluor 339 2.9*, A340 absorber 0.99, NADH enzymes 4%, PMK inhibit 15 and MK inhibit 5.
For CCCC(=O)Nc1nn(CCC)c2nc3ccccc3cc12 the results were Autofluor 339 1.3, Spn DPM-DC inh inactive, A340 absorber 1, NADH enzymes 1%, PMK inhibit 2 and MK inhibit 0.
Cc1cc(=O)oc2cc(OCCSCCN3CCOCC3)ccc12 was read as Autofluor 339 1.4, Spn DPM-DC inh inactive, A340 absorber 1.1, NADH enzymes 3%, PMK inhibit 0 and MK inhibit 7.
`CCCN1C(=O)c2ccccc2NC1c1ccc(OC)cc1OC` (stereo not given) gave Autofluor 339 5.1*, A340 absorber 1.1, NADH enzymes 12%, PMK inhibit 20 and MK inhibit 3.
For COC(=O)c1cc2occc2n1CC(=O)Nc1ccc(OC)c(OC)c1OC the results were Autofluor 339 1, Spn DPM-DC inh active, A340 absorber 1, NADH enzymes 35%, PMK inhibit 0 and MK inhibit 22.
Screening Cc1nn(-c2ccccc2)c2sc(C(=O)OC3CCOC3=O)cc12 (stereo not given) returned Autofluor 339 5*, A340 absorber 1.1, NADH enzymes 10%, PMK inhibit 13 and MK inhibit 6.
O=C(CSc1nnc(-c2cccnc2)n1-c1ccccc1)Nc1ccccn1 was read as Autofluor 339 1, Spn DPM-DC inh inactive, A340 absorber 1, NADH enzymes 5%, PMK inhibit 10 and MK inhibit 6.
C=CCn1c(NCc2ccc3c(c2)OCO3)nc2ccccc21 was read as Autofluor 339 1.1, Spn DPM-DC inh inactive, A340 absorber 1, NADH enzymes 6%, PMK inhibit 17 and MK inhibit 0.
For O=C(Nc1cccc(-c2cn3cccnc3n2)c1)c1ccco1 the results were Autofluor 339 5.4*, A340 absorber 1.1, NADH enzymes 6%, PMK inhibit 11 and MK inhibit 0.
Screening COc1ccc(-c2cc(C(F)(F)F)nc(N3CCOCC3)n2)cc1OC returned Autofluor 339 1.5, Spn DPM-DC inh inactive, A340 absorber 1.1, NADH enzymes 6%, PMK inhibit 0 and MK inhibit 11.
For CCOC(=O)c1c(NC(=O)c2nn(CC)cc2Br)c(C#N)cn1-c1ccccc1 the results were Autofluor 339 1.1, Spn DPM-DC inh inactive, A340 absorber 0.99, NADH enzymes 11%, PMK inhibit 4 and MK inhibit 2.

Assay outcomes from PubChem BioAssay.
